Measurements reported in the supplement of paper PMC10849652.
Of roughly 7,900 targets only a part is listed; those with a hit were picked by preference. About 0.6% of all pairs of compound and target were hits.

Legend:
Test in all cases: log2 fold change, soluble protein after heating vs DMSO (PISA); higher = thermal stabilisation; K562 cells, 10 uM, 30 min; active = over 0.2 and 3.5 SD of the protein, either way, in both replicates (recomputed)
ZEB2 = ZEB2 (UniProt O60315)
How it was run: (§1)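 K562 cells at 2×10^6 cells/mL were exposed to 10 μM compound for 30 min, then aliquots were heated for 3 min across 48°C-58°C, pooled, and extracted in PBS containing 0.5% NP-40 at 4°C. The supernatant after 21,000xg for 90 min was taken as soluble protein and measured by TMTpro 16plex LC-MS/MS with channel sums equalised. Thermal stability is reported relative to control samples, with values from duplicates. Fold changes are given on a log2 scale.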

ZER1 = ZER1 (UniProt Q7Z7L7)
How it was run: as §1

ZFAND5 = ZFAND5 (UniProt O76080)
How it was run: as §1

ZFAND6 = ZFAND6 (UniProt Q6FIF0)
How it was run: as §1

ZFP91 = ZFP91 (UniProt Q96JP5)
How it was run: as §1

ZFPL1 = ZFPL1 (UniProt O95159)
How it was run: as §1

ZMAT2 = ZMAT2 (UniProt Q96NC0)
How it was run: as §1

ZMYM1 = ZMYM1 (UniProt Q5SVZ6)
How it was run: as §1

ZMYM3 = ZMYM3 (UniProt Q14202)
How it was run: as §1

ZNF143 = ZNF143 (UniProt P52747)
How it was run: as §1

Measured: log2 fold change

Sequence of ZNF143 (P52747 whole entry, looked up): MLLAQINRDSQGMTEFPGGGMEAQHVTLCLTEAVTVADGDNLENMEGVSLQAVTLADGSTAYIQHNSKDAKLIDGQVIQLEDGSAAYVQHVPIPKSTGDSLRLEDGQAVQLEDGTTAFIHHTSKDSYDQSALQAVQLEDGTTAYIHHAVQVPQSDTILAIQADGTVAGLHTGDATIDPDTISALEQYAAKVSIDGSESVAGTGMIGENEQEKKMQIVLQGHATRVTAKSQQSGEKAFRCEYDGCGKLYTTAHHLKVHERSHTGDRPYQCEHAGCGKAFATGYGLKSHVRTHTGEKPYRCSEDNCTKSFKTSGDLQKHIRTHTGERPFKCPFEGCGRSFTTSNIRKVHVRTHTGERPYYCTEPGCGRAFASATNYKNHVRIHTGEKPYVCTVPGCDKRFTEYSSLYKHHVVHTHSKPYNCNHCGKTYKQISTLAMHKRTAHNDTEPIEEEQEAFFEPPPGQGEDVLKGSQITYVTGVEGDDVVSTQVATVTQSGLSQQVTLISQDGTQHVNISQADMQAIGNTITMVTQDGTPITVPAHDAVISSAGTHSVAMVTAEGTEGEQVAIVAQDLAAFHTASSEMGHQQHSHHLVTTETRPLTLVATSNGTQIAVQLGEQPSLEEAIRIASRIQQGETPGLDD
Sequence of ZFPL1 (O95159 whole entry, looked up): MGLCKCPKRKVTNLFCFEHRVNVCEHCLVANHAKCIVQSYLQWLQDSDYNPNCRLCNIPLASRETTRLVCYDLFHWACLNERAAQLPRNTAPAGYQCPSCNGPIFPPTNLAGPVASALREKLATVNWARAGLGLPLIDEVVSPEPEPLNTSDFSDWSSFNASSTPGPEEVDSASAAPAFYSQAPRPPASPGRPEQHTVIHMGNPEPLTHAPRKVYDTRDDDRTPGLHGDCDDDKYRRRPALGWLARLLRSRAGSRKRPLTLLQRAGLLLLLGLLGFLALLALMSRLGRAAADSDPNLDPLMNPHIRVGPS
Sequence of ZMYM1 (Q5SVZ6 whole entry, looked up): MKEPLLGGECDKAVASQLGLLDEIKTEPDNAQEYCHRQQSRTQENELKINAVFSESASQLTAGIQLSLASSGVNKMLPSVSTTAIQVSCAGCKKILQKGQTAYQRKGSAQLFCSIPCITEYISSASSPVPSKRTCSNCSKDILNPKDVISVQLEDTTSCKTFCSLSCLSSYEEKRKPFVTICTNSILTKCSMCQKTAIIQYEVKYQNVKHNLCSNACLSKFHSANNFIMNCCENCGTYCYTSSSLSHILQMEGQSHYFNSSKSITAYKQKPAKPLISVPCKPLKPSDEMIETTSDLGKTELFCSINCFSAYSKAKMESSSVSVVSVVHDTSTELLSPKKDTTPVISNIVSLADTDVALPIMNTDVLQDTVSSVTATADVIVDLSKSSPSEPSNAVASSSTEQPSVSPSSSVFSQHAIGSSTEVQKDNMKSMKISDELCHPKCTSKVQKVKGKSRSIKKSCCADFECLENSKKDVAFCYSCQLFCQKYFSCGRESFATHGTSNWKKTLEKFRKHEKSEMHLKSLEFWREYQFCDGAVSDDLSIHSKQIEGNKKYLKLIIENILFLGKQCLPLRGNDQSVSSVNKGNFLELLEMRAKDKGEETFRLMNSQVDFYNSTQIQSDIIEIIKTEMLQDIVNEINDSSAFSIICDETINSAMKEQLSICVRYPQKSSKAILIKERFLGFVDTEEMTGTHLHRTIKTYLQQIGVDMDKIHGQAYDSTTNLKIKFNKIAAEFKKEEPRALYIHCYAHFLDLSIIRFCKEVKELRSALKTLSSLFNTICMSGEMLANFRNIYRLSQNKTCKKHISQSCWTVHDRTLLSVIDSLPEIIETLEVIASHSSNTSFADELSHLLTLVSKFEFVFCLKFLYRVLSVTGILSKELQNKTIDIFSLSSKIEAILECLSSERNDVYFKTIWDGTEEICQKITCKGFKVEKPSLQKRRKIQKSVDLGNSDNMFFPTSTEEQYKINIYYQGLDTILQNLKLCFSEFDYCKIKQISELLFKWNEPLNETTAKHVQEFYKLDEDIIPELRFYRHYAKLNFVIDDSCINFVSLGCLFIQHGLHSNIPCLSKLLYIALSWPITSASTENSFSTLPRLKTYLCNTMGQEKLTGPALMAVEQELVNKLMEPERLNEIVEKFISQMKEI
Sequence of ZER1 (Q7Z7L7 whole entry, looked up): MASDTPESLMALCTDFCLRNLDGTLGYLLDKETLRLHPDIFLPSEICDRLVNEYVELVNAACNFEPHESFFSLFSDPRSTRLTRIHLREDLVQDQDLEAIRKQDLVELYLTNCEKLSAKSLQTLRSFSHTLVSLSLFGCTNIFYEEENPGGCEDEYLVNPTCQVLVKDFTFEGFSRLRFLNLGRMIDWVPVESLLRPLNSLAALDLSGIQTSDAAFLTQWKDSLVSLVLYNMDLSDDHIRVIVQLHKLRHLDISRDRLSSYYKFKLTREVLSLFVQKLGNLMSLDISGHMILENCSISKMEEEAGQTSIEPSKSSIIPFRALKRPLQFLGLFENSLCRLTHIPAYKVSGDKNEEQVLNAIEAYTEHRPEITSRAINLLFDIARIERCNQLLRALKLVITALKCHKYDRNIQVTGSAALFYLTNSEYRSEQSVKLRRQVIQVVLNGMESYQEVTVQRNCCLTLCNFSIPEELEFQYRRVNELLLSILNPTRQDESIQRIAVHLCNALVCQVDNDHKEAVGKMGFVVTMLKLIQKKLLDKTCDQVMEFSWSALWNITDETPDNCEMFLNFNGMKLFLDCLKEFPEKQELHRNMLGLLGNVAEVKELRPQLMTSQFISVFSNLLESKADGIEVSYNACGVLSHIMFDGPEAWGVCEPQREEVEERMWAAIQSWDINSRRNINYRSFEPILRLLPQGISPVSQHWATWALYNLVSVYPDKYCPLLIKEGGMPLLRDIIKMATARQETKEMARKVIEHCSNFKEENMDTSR
Sequence of ZMAT2 (Q96NC0 whole entry, looked up): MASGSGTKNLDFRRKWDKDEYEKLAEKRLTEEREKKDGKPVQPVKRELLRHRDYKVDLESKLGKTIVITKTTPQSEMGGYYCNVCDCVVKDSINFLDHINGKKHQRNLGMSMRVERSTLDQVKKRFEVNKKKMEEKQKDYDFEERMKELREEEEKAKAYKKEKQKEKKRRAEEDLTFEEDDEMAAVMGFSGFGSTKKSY
Sequence of ZEB2 (O60315 whole entry, looked up): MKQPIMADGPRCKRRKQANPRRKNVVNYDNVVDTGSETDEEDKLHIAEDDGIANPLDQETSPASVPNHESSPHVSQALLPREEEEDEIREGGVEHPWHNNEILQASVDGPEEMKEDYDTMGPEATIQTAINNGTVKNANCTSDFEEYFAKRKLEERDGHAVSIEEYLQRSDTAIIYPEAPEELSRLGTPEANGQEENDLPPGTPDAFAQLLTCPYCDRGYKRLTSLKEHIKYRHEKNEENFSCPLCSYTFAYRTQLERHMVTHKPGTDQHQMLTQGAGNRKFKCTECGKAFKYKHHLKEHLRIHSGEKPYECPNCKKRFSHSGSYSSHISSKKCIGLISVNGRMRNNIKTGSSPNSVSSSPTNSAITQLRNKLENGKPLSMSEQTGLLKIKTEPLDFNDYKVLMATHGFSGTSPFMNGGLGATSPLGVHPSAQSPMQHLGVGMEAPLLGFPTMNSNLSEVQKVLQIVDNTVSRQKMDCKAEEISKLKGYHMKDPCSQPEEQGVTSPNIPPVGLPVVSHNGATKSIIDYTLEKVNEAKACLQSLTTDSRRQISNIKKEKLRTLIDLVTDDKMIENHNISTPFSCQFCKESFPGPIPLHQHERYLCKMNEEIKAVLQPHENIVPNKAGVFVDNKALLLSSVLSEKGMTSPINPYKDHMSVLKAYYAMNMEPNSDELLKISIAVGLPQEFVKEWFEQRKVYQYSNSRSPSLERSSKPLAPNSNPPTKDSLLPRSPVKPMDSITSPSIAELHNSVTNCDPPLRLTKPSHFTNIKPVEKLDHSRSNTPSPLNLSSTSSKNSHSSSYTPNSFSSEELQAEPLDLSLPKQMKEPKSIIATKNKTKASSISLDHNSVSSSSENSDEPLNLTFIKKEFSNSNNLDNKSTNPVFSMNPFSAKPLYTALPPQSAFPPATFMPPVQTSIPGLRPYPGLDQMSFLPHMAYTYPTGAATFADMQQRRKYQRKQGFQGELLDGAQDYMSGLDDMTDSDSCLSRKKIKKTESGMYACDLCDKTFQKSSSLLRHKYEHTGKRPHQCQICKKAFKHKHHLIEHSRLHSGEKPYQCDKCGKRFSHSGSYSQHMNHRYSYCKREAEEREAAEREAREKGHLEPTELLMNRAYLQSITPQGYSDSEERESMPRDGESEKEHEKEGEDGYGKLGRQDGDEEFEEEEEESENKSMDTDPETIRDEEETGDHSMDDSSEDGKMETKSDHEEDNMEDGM
Sequence of ZFAND5 (O76080 whole entry, looked up): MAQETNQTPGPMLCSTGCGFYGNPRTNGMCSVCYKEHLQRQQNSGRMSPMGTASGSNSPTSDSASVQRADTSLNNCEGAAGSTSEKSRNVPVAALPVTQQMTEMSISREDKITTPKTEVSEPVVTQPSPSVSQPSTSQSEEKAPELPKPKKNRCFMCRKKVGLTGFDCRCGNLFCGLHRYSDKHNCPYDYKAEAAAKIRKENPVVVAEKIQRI
Sequence of ZFAND6 (Q6FIF0 whole entry, looked up): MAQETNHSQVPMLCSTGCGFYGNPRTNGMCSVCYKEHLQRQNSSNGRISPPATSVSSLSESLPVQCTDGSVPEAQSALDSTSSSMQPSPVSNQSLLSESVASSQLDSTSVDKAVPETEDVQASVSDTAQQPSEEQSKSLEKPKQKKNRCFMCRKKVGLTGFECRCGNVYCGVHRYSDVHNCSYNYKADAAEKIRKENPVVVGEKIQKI

C[C@H](Nc1ncnc2nc[nH]c12)c1cc2cccc(Cl)c2c(=O)n1-c1ccccc1 [duvelisib]
inactive: ZEB2 0.05 | ZER1 -0.154 | ZFAND5 -0.063 | ZFAND6 0.032 | ZFP91 -0.038 | ZFPL1 0.046 | ZMAT2 0.014 | ZMYM1 -0.096 | ZMYM3 0.021 | ZNF143 -0.146

CN1CCN(c2nc(C3=C(c4c[nH]c5ccccc45)C(=O)NC3=O)c3ccccc3n2)CC1 [sotrastaurin]
inactive: ZEB2 -0.056 | ZER1 0.078 | ZFAND5 0.11 | ZFAND6 0.13 | ZFP91 0.105 | ZFPL1 0.003 | ZMAT2 -0.088 | ZMYM1 0.027 | ZMYM3 0.027 | ZNF143 -0.031

CS(=O)(=O)CCNCc1ccc(-c2ccc3ncnc(Nc4ccc(OCc5cccc(F)c5)c(Cl)c4)c3c2)o1 [lapatinib]
inactive: ZEB2 0.019 | ZER1 -0.057 | ZFAND5 0.038 | ZFAND6 -0.106 | ZFP91 0.173 | ZFPL1 -0.035 | ZMAT2 0.016 | ZMYM1 0.082 | ZMYM3 0.007 | ZNF143 -0.011

Cn1c2cc(S(C)=O)sc2c2cnn(Cc3cccc(N)c3)c(=O)c21 (stereo not given)
inactive: ZEB2 0.098 | ZER1 0.019 | ZFAND5 0.022 | ZFAND6 -0.003 | ZFP91 0.099 | ZFPL1 -0.031 | ZMAT2 -0.034 | ZMYM1 -0.014 | ZMYM3 -0.023 | ZNF143 -0.003

CC1=C(C(=O)Nc2cc3cn[nH]c3cc2F)C(c2ccc(C(F)(F)F)cc2)CC(=O)N1 (stereo not given)
inactive: ZEB2 -0.076 | ZER1 -0.112 | ZFAND5 0.058 | ZFAND6 -0.013 | ZFP91 0.058 | ZFPL1 0.041 | ZMAT2 0.026 | ZMYM1 0.088 | ZMYM3 0.062 | ZNF143 0.033

NC(=O)c1ccc2nc(-c3ccc(Oc4ccc(Cl)cc4)cc3)[nH]c2c1
inactive: ZEB2 0.029 | ZER1 -0.311 | ZFAND5 -0.013 | ZFAND6 0.003 | ZFP91 0.017 | ZFPL1 0.055 | ZMAT2 0.019 | ZMYM1 -0.135 | ZMYM3 -0.02 | ZNF143 0.039

CC(C)(O)CC(=O)NCCn1ccc2ncnc(Nc3ccc(Oc4cccc(C(F)(F)F)c4)c(Cl)c3)c21
inactive: ZEB2 0.034 | ZER1 -0.104 | ZFAND5 -0.019 | ZFAND6 0.015 | ZFP91 0.065 | ZFPL1 0.04 | ZMAT2 -0.016 | ZMYM1 -0.01 | ZMYM3 0.084 | ZNF143 0.028

C[C@@H]1COCCN1c1cc(C2(S(C)(=O)=O)CC2)nc(-c2cccc3[nH]ccc23)n1
inactive: ZEB2 0.001 | ZER1 0.107 | ZFAND5 0.041 | ZFAND6 0.127 | ZFP91 -0.124 | ZFPL1 -0.056 | ZMAT2 -0.022 | ZMYM1 0.029 | ZMYM3 -0.058 | ZNF143 -0.018

Oc1cc(-c2nc(-c3ccccc3)[nH]c2-c2ccncc2)ccc1Cl
inactive: ZEB2 -0.053 | ZER1 0.012 | ZFAND5 -0.024 | ZFAND6 -0.006 | ZFP91 -0.06 | ZFPL1 -0.119 | ZMAT2 -0.042 | ZMYM1 -0.101 | ZMYM3 -0.033 | ZNF143 0.093

O=C(Nc1nc2ccccc2n1CCN1CCOCC1)c1cccc([N+](=O)[O-])c1 [IRAK-1-4 Inhibitor I]
inactive: ZEB2 0.02 | ZER1 0.025 | ZFAND5 0.057 | ZFAND6 0.032 | ZFP91 -0.134 | ZFPL1 0.021 | ZMAT2 0.11 | ZMYM1 0.006 | ZMYM3 0.057 | ZNF143 0.108

NC(=O)Nc1cc(-c2cccc(F)c2)sc1C(=O)N[C@H]1CCCNC1
inactive: ZEB2 0.003 | ZER1 -0.046 | ZFAND5 -0.041 | ZFAND6 0.12 | ZFP91 -0.044 | ZFPL1 -0.04 | ZMYM1 -0.108 | ZMYM3 -0.042 | ZNF143 0.07
active: ZMAT2 0.282

CNC(=O)c1ccc(Nc2ncc(C(F)(F)F)c(NCc3nccnc3N(C)S(C)(=O)=O)n2)cc1 [defactinib]
active: ZMYM1 0.558
inactive: ZEB2 0.019 | ZER1 0.027 | ZFAND5 0.085 | ZFAND6 -0.045 | ZFP91 0.054 | ZFPL1 -0.083 | ZMAT2 -0.014 | ZMYM3 -0.013 | ZNF143 -0.171

CC(C)(C)Cn1c(N)nc2ccc(-c3[nH]c(C(C)(C)C)nc3-c3ccc(F)cc3)nc21 [ralimetinib]
inactive: ZEB2 -0.075 | ZER1 0.089 | ZFAND5 0.024 | ZFAND6 -0.048 | ZFP91 -0.033 | ZFPL1 0.152 | ZMAT2 -0.024 | ZMYM1 0.078 | ZMYM3 -0.07 | ZNF143 0.112

CON(C)C(=O)N1N=C(c2cc(F)ccc2F)S[C@@]1(CCCN)c1ccccc1 [filanesib]
inactive: ZEB2 0.025 | ZER1 -0.006 | ZFAND5 0.073 | ZFAND6 -0.111 | ZFP91 0.183 | ZFPL1 -0.001 | ZMAT2 -0.084 | ZMYM1 0.067 | ZMYM3 0.012 | ZNF143 0.024

Cc1nc(Nc2ncc(C(=O)Nc3c(C)cccc3Cl)s2)cc(N2CCN(CCO)CC2)n1 [dasatinib]
inactive: ZEB2 -0.226 | ZER1 -0.033 | ZFAND5 0.082 | ZFAND6 0.03 | ZFP91 0.009 | ZFPL1 0.04 | ZMAT2 0.042 | ZMYM1 -0.045 | ZMYM3 0.047 | ZNF143 -0.007

C[C@@H](Oc1cc(-c2cnn(C3CCNCC3)c2)cnc1N)c1c(Cl)ccc(F)c1Cl [crizotinib]
inactive: ZEB2 -0.141 | ZER1 0.084 | ZFAND5 -0.085 | ZFAND6 -0.041 | ZFP91 0 | ZFPL1 0.107 | ZMAT2 0.098 | ZMYM1 -0.017 | ZMYM3 0.04 | ZNF143 -0.06

Cc1ccc(NC(=O)c2cccc(N(C)C)c2)cc1NC(=O)c1ccc(O)cc1
inactive: ZEB2 0.071 | ZER1 -0.059 | ZFAND5 0.034 | ZFAND6 0.026 | ZFP91 0.036 | ZFPL1 0.094 | ZMAT2 0 | ZMYM1 0.051 | ZMYM3 0.056 | ZNF143 0.023

CN1CCc2c(c3ccccc3n2Cc2ccc(C(=O)NO)cc2)C1 [Tubastatin A]
active: ZFAND5 0.285
inactive: ZEB2 0.181 | ZER1 0.048 | ZFAND6 0.144 | ZFP91 0.077 | ZFPL1 -0.025 | ZMAT2 0.057 | ZMYM1 0.071 | ZMYM3 -0.028 | ZNF143 -0.031

O=C(O)c1ccc2c(c1)nc(Nc1cccc(Cl)c1)c1ccncc12 [silmitasertib]
inactive: ZEB2 -0.001 | ZER1 0.028 | ZFAND5 -0.03 | ZFAND6 -0.018 | ZFP91 0.086 | ZFPL1 0.003 | ZMAT2 0.028 | ZMYM1 0.255 | ZMYM3 -0.012 | ZNF143 0.023

CCN(CCCOc1ccc2c(Nc3cc(CC(=O)Nc4cccc(F)c4)[nH]n3)ncnc2c1)CCOP(=O)(O)O [barasertib]
inactive: ZEB2 0.117 | ZER1 0.034 | ZFAND5 -0.013 | ZFAND6 0.04 | ZFP91 -0.105 | ZFPL1 -0.032 | ZMAT2 -0.047 | ZMYM1 0.022 | ZMYM3 -0.076 | ZNF143 0.01

CCCCN(Cc1ccc(C(=O)NO)cc1)C(=O)Nc1ccccc1 [Nexturastat A]
active: ZFAND5 0.371
inactive: ZEB2 0.047 | ZER1 0.012 | ZFAND6 0.027 | ZFP91 0.079 | ZFPL1 -0.064 | ZMAT2 -0.011 | ZMYM1 0.059 | ZMYM3 0.07 | ZNF143 0.19

Cc1nc(Nc2n[nH]c3c2CN(C(=O)N[C@H](CN(C)C)c2ccccc2)C3(C)C)c2sccc2n1
inactive: ZEB2 -0.149 | ZER1 -0.141 | ZFAND5 0.038 | ZFAND6 0.028 | ZFP91 -0.059 | ZFPL1 -0.034 | ZMAT2 0.07 | ZMYM1 -0.063 | ZMYM3 -0.01 | ZNF143 -0.047

Cc1cn(-c2cc(NC(=O)c3ccc(C)c(Nc4nccc(-c5cccnc5)n4)c3)cc(C(F)(F)F)c2)cn1 [nilotinib]
inactive: ZEB2 0.025 | ZER1 0.098 | ZFAND5 0.098 | ZFAND6 0.014 | ZFP91 0.023 | ZFPL1 -0.047 | ZMAT2 0.012 | ZMYM1 -0.009 | ZMYM3 0.041 | ZNF143 -0.105

CCCS(=O)(=O)Nc1ccc(F)c(C(=O)c2c[nH]c3ncc(Cl)cc23)c1F
inactive: ZEB2 0.123 | ZER1 -0.001 | ZFAND5 -0.058 | ZFAND6 0.002 | ZFP91 -0.041 | ZFPL1 0.006 | ZMAT2 -0.008 | ZMYM1 -0.006 | ZMYM3 0.016 | ZNF143 0.063
